The record followed here is PubChem BioAssay.

The nature of assay [1]: inhibitors of TNFa-induced NFkB p65 translocation, primary screen, imaging, HUVEC, MLSMR starter and 10KST1 sets (AID 438;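 active = inhibition above 20% together with a positive visual image hit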;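 also: compound added about 3h40 before a 20 min TNFalpha stimulation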;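 as to inhibition: signal is the nuclear over cytoplasmic p65 intensity ratio per well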). The following applies: HUVEC TNFa-induced p65 nuclear translocation; cell count: measured here: nuclei count (cytotoxicity indicator), at 2.08 µM; inhibition: at 2 µM, stronger effect = higher value, 0% TNFa-plus-vehicle, 100% no-TNFa wells.
Assay [2] can be described thus: reduction of polyQ htt aggregates in cells – imaging, exon1htt(103Q)mCFP cells, high-content imaging, primary screen (AID 483;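 active = visual image review flags a hit and inhibition of aggregation exceeds 20%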;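 also: compound exposure lasted 3 days before fixation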;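 as to nuclei count: percent of the per-plate median nuclei count of sample wells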). The following applies: exon1htt(103Q)mCFP cell line, aggregate imaging, at 2 µM; inhibition of aggregation: stronger effect = higher value; nuclei count: measured here: cell count, toxicity.
Assay [3] is described as follows: endothelial E-selectin expression blockers – imaging, HUVEC, immunofluorescence, MLSMR starter and 10KST1 sets, primary screen (AID 487;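 active = visually confirmed hit in the image check and inhibition above 20%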;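 as to inhibition: signal is fraction of cell area covered by stained E-selectin grains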;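 as to nuclei count: 100% = median nuclei count of all wells on the same plate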). The following applies: HUVEC TNFalpha-induced E-selectin immunofluorescence imaging, at 2 µM; inhibition: stronger effect = higher value; nuclei count: measured here: cell number, toxicity.
For assay [4], the target named is Voltage-gated potassium channel subunit beta-2 (Rattus norvegicus) (UniProt P62483). The experiment in a line: inhibitors of rat Kvbeta2 reductase activity – biochemical, NADPH fluorescence, primary screen (AID 622).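 Also: slope of raw intensity against log time taken from 70 to 1610 s.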 The following applies: recombinant KvBeta, 4-cyanobenzaldehyde reduction, at 10 µM, stronger effect = higher value.
Sequence of Voltage-gated potassium channel subunit beta-2 (Rattus norvegicus) (P62483 whole entry, looked up): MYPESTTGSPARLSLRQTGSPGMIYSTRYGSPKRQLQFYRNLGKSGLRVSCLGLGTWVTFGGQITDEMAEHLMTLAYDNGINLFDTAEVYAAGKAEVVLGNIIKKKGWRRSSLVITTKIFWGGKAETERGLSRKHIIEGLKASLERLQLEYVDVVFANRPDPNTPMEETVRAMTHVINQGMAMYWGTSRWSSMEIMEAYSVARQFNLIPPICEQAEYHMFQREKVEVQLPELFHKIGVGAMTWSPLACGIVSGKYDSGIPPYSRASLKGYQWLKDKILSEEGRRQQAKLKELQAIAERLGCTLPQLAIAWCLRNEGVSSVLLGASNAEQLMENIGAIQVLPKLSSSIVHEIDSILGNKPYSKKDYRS
Assay [5] has the same target. The experiment in a line: enhancers of rat Kvbeta2 NADPH turnover – biochemical, NADPH fluorescence, primary screen (AID 623;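 active = NADPH fluorescence slope more negative than the mean of all samples by about 3 SD, 99.7% confidence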;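 also: fluorescence intensity change per second fitted from 20 to 320 s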). The following applies: Recombinant KvBeta, NADPH fluorescence decrease slope, 10 min; at 10 µM; stronger effect = lower value.
The target of assay [6] is Alpha-2C adrenergic receptor (Homo sapiens) (UniProt P18825). In words: compounds altering alpha2C-coupled GIRK flux – cell-based, HEK293 alpha2C/GIRK1/2, thallium flux, primary screen (AID 624;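 active = fluorescence slope after compound addition differing from the mean of all screened samples at 99.7% confidence, in either direction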;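 also: slope of fluorescence ratio to pre-addition baseline per second over 15 to 24 s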). The following applies: thallium flux BTC fluorescence, at 10 µM, actives lie on both sides.
Sequence of Alpha-2C adrenergic receptor (Homo sapiens) (P18825 whole entry, looked up): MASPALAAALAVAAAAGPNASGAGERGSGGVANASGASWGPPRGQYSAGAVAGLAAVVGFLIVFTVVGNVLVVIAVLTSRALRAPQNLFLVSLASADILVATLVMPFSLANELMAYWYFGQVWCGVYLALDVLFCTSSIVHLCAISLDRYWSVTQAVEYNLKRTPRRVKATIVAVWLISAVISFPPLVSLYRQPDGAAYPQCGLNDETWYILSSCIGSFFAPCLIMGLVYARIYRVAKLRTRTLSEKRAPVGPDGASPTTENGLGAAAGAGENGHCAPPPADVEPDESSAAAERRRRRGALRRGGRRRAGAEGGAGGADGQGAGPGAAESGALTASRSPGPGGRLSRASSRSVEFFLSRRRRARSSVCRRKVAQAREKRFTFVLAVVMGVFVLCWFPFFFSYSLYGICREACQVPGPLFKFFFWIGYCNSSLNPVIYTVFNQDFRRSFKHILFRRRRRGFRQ
Assay [7] in a line: blockers of RIG-like receptor reporter activation – cell-based, Sendai virus stimulus, luciferase, 10K MLSCN set, TLR/RLR signaling modifier project, primary screen (AID 602276;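 active = inhibition at or above 50% at 10 µM; inactive = inhibition below 50%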;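 also: firefly luciferase from ISG56 promoter only with Renilla not read in this screen; 0% = Sendai virus plus DMSO and 100% = medium plus DMSO without virus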). The following applies: HEK293 RL24 IRF3 luciferase reporter, at 10 µM, stronger effect = higher value.
Assay [8] in a line: TLR3 IRF3 reporter activation blockers – cell-based, poly I:C stimulus, luciferase, 10K MLSCN set, primary screen (AID 602277;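 active = inhibition of the reporter signal at or above 50%; inactive = inhibition below 50%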). The following applies: HEK293-TLR3 RL24 IRF3 luciferase reporter, at 10 µM, stronger effect = higher value.

The structures appear in SMILES notation. Calls of active or inactive are those of the source.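 The calls were made as follows, unless noted: active = fluorescence slope higher than the sample average by over 3 SD (cut at about -0.22 in these data, passing the limit was not always enough); inactive = the rest.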

As to `O=C(CN(Cc1ccc(F)cc1)C(=O)Cn1nnc2ccccc21)NCC1CCCO1` (stereo not drawn), the cell count in assay [1] came to 438. Moreover, the inhibition was -6.8% (inactive) in assay [1], -33% (inactive) in assay [3], 13.2% (inactive) in assay [7] and 26.1% (inactive) in assay [8]. Besides, in assay [2], the inhibition of aggregation is 5.8% (inactive). The nuclei count in assay [2] came to 107%; in assay [3], 84%. In addition, the fluorescence slope in assay [4] was -0.434 (inactive). The NADPH fluorescence slope in assay [5] was 7.2e-05 (inactive). In addition, the slope in assay [6] was 0.00612 (inactive).
With `O=C(C(Cc1ccccc1)n1cccc1)N1CCCCCC1` (stereo not drawn), the cell count in assay [1] amounted to 690. Further, the inhibition in assay [1] was -1.6% (inactive); in assay [3], -42.3% (inactive); in assay [7] it was 3.28% (inactive); in assay [8] it was 25.3% (inactive). For the same compound, the inhibition of aggregation in assay [2] is 8.2% (inactive). Further, the results for the nuclei count in assay [2] and in assay [3] were 104% and 115%, respectively. Further, the fluorescence slope in assay [4] was -0.517 (inactive). For the same compound, the NADPH fluorescence slope in assay [5] is -1.7e-05 (inactive). The slope in assay [6] was 0.00572 (inactive).
In the case of `COc1ccc(NC(=O)c2oc3ccc(S(=O)(=O)N4CCC5(CC4)OCCO5)cc3c2C)cc1`, the cell count in assay [1] was 209. Further, the inhibition was -4.4% (inactive) in assay [1], -77.8% (inactive) in assay [3], 3.21% (inactive) in assay [7] and 10.5% (inactive) in assay [8]. Besides, the inhibition of aggregation in assay [2] is 10% (inactive). In addition, the nuclei count in assay [2] turned out to be 83.1%; in assay [3], 121%. The fluorescence slope in assay [4] is -0.447 (inactive). In addition, the NADPH fluorescence slope in assay [5] was 4.2e-05 (inactive). Besides, the slope in assay [6] was 0.00642 (inactive).
In the case of `CCOc1ccc(NC2c3ccccc3C(=O)N2Cc2ccco2)cc1` (stereo not drawn), the cell count in assay [1] stood at 695. The inhibition in assay [1] was -6.7% (inactive); in assay [3], -23.8% (inactive); in assay [7] it was -13.3% (inactive); in assay [8], -22.8% (inactive). Further, the inhibition of aggregation in assay [2] is 6.4% (inactive). Further, the nuclei count was determined as 47.6% in assay [2] and 91.8% in assay [3]. Moreover, the fluorescence slope in assay [4] is -0.6 (inactive). In addition, the NADPH fluorescence slope in assay [5] was 1.5e-05 (inactive). In assay [6], the slope was 0.00369 (inactive).
As to `Cc1ccc2c(c1)C(N1CCCC1=O)CC(c1ccco1)N2` (stereo not drawn), the cell count in assay [1] came to 343. Further, the inhibition in assay [1] is 0% (inactive); in assay [3], -7.7% (inactive); in assay [7], -30.3% (inactive); in assay [8] it was 98.9% (active). In assay [2], the inhibition of aggregation was 14.5% (inactive). The values for the nuclei count in assay [2] and in assay [3] were 94.2% and 106%, respectively. Also, in assay [4], the fluorescence slope was -0.407 (inactive). Moreover, the NADPH fluorescence slope in assay [5] is 3.1e-05 (inactive). The slope in assay [6] is 0.00529 (inactive).
As for `Cc1ccc(N(C(=O)C2CCC(=O)N2)C2(C(=O)NC3CCCCC3)CCCCC2)cc1` (stereo not drawn), the cell count in assay [1] was determined as 690. The inhibition is 11.9% (inactive) in assay [1], -16.1% (inactive) in assay [3], -4.63% (inactive) in assay [7] and 5.62% (inactive) in assay [8]. For the same compound, the inhibition of aggregation in assay [2] was 22.8% (inactive). The nuclei count in assay [2] came to 85.5%; in assay [3], 84.9%. Further, the fluorescence slope in assay [4] is -0.558 (inactive). For the same compound, the NADPH fluorescence slope in assay [5] was 3.4e-05 (inactive). Further, the slope in assay [6] was 0.00517 (inactive).
For `CCn1c(SCC(=O)N2CCN(c3ccc(Cl)cc3)CC2)nc2ccccc2c1=O`, the cell count in assay [1] was 324. Further, the inhibition was 8.1% (inactive) in assay [1], -184% (inactive) in assay [3], -8.17% (inactive) in assay [7] and -12.7% (inactive) in assay [8]. In assay [2], the inhibition of aggregation was 19.7% (inactive). Further, the nuclei count in assay [2] turned out to be 83.7%; in assay [3] it was 102%. In addition, the fluorescence slope in assay [4] is -0.545 (inactive). In assay [5], the NADPH fluorescence slope is 4e-05 (inactive). Also, the slope in assay [6] was 0.00578 (inactive).
`CCN1C(=C2C(=O)c3ccccc3C2=O)C=Cc2ccccc21`: in assay [1], the cell count amounted to 347. Moreover, the inhibition in assay [1] was 23.3% (active); in assay [3], -27.1% (inactive); in assay [7], -14.8% (inactive); in assay [8] it was -27.9% (inactive). Moreover, the inhibition of aggregation in assay [2] is -4% (inactive). Besides, the nuclei count in assay [2] was found to be 107%; in assay [3] it was 117%. The fluorescence slope in assay [4] is -0.284 (inactive). Also, the NADPH fluorescence slope in assay [5] was -1.4e-05 (inactive). The slope in assay [6] was 0.00581 (inactive).
Take `COc1ccccc1-c1cc(C(=O)Nc2cc(C)nn2-c2ccccc2)no1`: the cell count in assay [1] turned out to be 478. Moreover, the inhibition in assay [1] was -9.3% (inactive); in assay [3] it was 4.5% (inactive); in assay [7], -1.99% (inactive); in assay [8] it was 16% (inactive). Besides, in assay [2], the inhibition of aggregation is -24.6% (inactive). The nuclei count in assay [2] turned out to be 111%; in assay [3], 109%. Further, the fluorescence slope in assay [4] was -0.381 (inactive). Further, the NADPH fluorescence slope in assay [5] is -2e-05 (inactive). For the same compound, in assay [6], the slope was 0.00489 (inactive).
Take `COc1ccc(C2C(C(C)=O)=C(C)N=c3s/c(=C/c4ccc5c(c4)OCO5)c(=O)n32)cc1` (stereo not drawn): the cell count in assay [1] stood at 437. Also, the inhibition in assay [1] is -7.3% (inactive); in assay [3], -0.5% (inactive); in assay [7], 10.2% (inactive); in assay [8], 23.9% (inactive). For the same compound, in assay [2], the inhibition of aggregation is -44.9% (inactive). In addition, the nuclei count in assay [2] and in assay [3] was 116% in each case. The fluorescence slope in assay [4] was -0.528 (inactive). Also, the NADPH fluorescence slope in assay [5] is -5.5e-05 (inactive). For the same compound, in assay [6], the slope is 0.00398 (inactive).
Turning to `CC(C)COc1ccc(C(=O)OCCN2CCOCC2)cc1`, the cell count in assay [1] came to 211. The inhibition in assay [1] was 2.3% (inactive); in assay [3], -18.5% (inactive); in assay [7], -17.8% (inactive); in assay [8], -15% (inactive). For the same compound, in assay [2], the inhibition of aggregation is -8.6% (inactive). Also, the nuclei count in assay [2] was 108%; in assay [3], 116%. Further, in assay [4], the fluorescence slope is -0.636 (inactive). In assay [5], the NADPH fluorescence slope is 1.1e-05 (inactive). Besides, in assay [6], the slope was 0.00666 (inactive).
Turning to `Cc1nc2ccccc2n1CCC(=O)Nc1cccc(F)c1`, the cell count in assay [1] is 606. Also, the inhibition was -4.8% (inactive) in assay [1], -23.9% (inactive) in assay [3], 16.2% (inactive) in assay [7] and 4.83% (inactive) in assay [8]. The inhibition of aggregation in assay [2] was 0.2% (inactive). The nuclei count in assay [2] is 100%; in assay [3], 110%. The fluorescence slope in assay [4] is -0.303 (inactive). For the same compound, in assay [5], the NADPH fluorescence slope is 9.1e-07 (inactive). Further, in assay [6], the slope is 0.00551 (inactive).
On to `Cn1nnnc1SCC(=O)N1CCN(c2ccccc2)CC1`, for which the cell count in assay [1] was 400. Further, the inhibition is -0.2% (inactive) in assay [1], -49.9% (inactive) in assay [3], 11.7% (inactive) in assay [7] and 27.5% (inactive) in assay [8]. Moreover, the inhibition of aggregation in assay [2] is 7% (inactive). For the same compound, the nuclei count amounted to 97.4% in assay [2] and 97.6% in assay [3]. The fluorescence slope in assay [4] was -0.362 (inactive). Besides, the NADPH fluorescence slope in assay [5] was -4.2e-05 (inactive). For the same compound, in assay [6], the slope is 0.00625 (inactive).

By inhibition is commonly meant the change of the read-out against control, counted positive when it falls.
